The record followed here is ChEMBL document CHEMBL4888484, “Replenishing the malaria drug discovery pipeline: Screening and hit evaluation of the MMV Hit Generation Library 1 (HGL1) against asexual blood stage Plasmodium falciparum ,using a nano luciferase reporter read-out” (2022).

The whole screen tested about 150,000 compounds, of which about 540 (0.36%) showed an effect of 50% or more. Only a selection was taken, and strong results are over-represented in it overall.

In the experiment the test system is Plasmodium falciparum. The experiment can be described thus: Primary screen in NF54 nanoGlo assay, in single point, at 2uM, 72h; a lower Z score goes with more inhibition. It is filed as functional, Erythrocyte. Particulars: timepoint 72 hour.
Consider `O=c1c2cnc(N3CCc4ccccc4C3)nc2ccn1-c1ccc(Cl)c(Cl)c1`, for which the % Inhibition (in general, the relative decrease from the control value, in per cent) was -8% and the Z score was found to be 1.01.
For the compound `O=C1N[C@H]2C[C@@H](C(=O)NC[C@H]3O[C@H](CCOc4cc(-c5ccccc5)ccc41)CC[C@@H]3O)N(Cc1ccc(Cl)c(F)c1)C2`, the “% Inhibition” value is given as 37% and the Z score is on record as -4.16.
For `CC1(C)[C@H]2CC=C(CCNc3nc(-c4ccncc4)nc4c3CNC4)[C@@H]1C2`, in that order: 0% and -0.03.
For `COc1cc(C)c2[nH]c3c(c(=O)c2c1)CN(CC(=O)Nc1ccc(F)c(C)c1)CC3` the same measures were 43% and -1.61.
For `O=C(O)c1ccccc1-c1cc(O)cc(CC[C@H]2CCCCN2)c1`, in that order: -15% and 2.8.
Regarding `O=C(NC[C@]12C[C@H]1COC21CCC1)c1ncoc1-c1ccon1`, the “% Inhibition” value was 5% and the Z score was -0.99.
For `COc1cc(C(=O)Nc2ccc(Nc3ccc(C)nn3)cc2)cc(OC)c1OC` the same measures were 13% and -2.29.
For `O=C(Nc1nc(C(=O)N2CCN(c3ncccn3)CC2)co1)c1ccsc1`, in that order: -2% and 0.31.
Take `CCOc1ccc([C@@]2(O)CN3C=CC=CC3=[N+]2c2ccccc2)cc1`: the “% Inhibition” value is recorded as -39% and the Z score came out at 4.59.
For `CCc1cc(NC(=O)Cc2ccc(OC)cc2)nn1-c1ccc(OC)cc1`, in that order: -2% and 0.3.
For `COc1ccc([C@@H]2C=C(c3ccc(Cl)cc3)N=C3NC(NC(=O)c4ccccc4OC)=NN32)cc1`, in that order: 96% and -8.52.
For `Cn1n[n+](CC(=O)Nc2ccccc2Cl)c2ccccc21` the same measures were 41% and -0.29.
Consider `Cc1ccc(-c2nnc(N3CCC4(CCOC4)C3)n2CC2CCCO2)s1` (configuration not stated), for which the “% Inhibition” value is reported as -3% and the Z score is on record as 0.32.
For `COCCNC(=O)c1coc(CN2C(=O)COc3ccc(C(=O)COc4ccccc4)cc32)n1`, in that order: -6% and 0.84.
For `O=C(NC1CCc2[nH]cnc2C1)N[C@@H]1CCCc2ccccc21` (some centres not stated) the same measures were 4% and -0.51.
Consider `COc1ccc2[nH]c3c(c2c1)CC(C(=O)O)NC3c1ccc(OC)c(CN2CCN(c3ccccc3F)CC2)c1` (configuration not stated), for which the “% Inhibition” value is 74% and the Z score is listed as -11.3.
For `CN(C(=O)CC1(C(=O)O)CCC1)[C@H]1CCOc2ccc(Br)cc21`, in that order: 1% and -0.26.
For `CC(C)c1cc(-c2nc(-c3ccccn3)no2)[nH]n1` the same measures were -11% and 1.24.
For `C[C@@H](CN)N(C)c1ccnc2cc(Br)cnc12`, in that order: 99% and -17.88.
Take `COc1ccc(-c2n[nH]c3c2C(=O)C[C@@H](c2ccccc2)C3)cc1`: the “% Inhibition” value was -5% and the Z score turned out to be 0.48.
For `COCCN1CC[C@H](c2ncnn2C2CCCCC2)C1` the same measures were -7% and 1.3.
For `C[C@@H](C(=O)Nc1nnc[nH]1)c1ccc2c(c1)[nH]c1ccc(Cl)cc12`, in that order: -7% and 0.71.
For the compound `CNC(=O)c1cc(S(=O)(=O)N2CC=CC2)cn1C`, the “% Inhibition” value stood at -4% and the Z score is reported as 0.78.
For `CCc1nc(O)c(C(=O)N2CCOc3cc(F)c(F)cc32)cc1C`, in that order: -5% and 0.67.
For `COc1ccccc1Cn1cnc2c1c(=O)n(C1CCCCC1)c(=O)n2-c1ccccc1Cl` the same measures were 69% and -6.45.
For `Cc1n[nH]c(C)c1CCCN(C)C(=O)c1cn2cccnc2n1` the same measures were 4% and -0.72.
Regarding `CC(C)n1cc(C(=O)N(CCOc2ccc(Cl)cc2)Cc2ccco2)cn1`, the “% Inhibition” value is -9% and the Z score is 1.28.
For `CN1CCCN(c2ccc(NC(=O)c3nn(-c4ccccc4)c(=O)c4ccccc34)cc2F)CC1`, in that order: 82% and -6.28.
For `CCc1nc2ccccc2c(C(=O)N2CCN(c3cc(OC)ncn3)CC2)c1C` the same measures were -13% and 1.69.
Consider `O=C(N[C@@H](Cn1nccn1)c1ccccc1)c1ccncc1`, for which the “% Inhibition” value amounted to -13% and the Z score was 1.97.
For `CCc1cc(C(=O)N2CC[C@@]3(CCCN(Cc4cccc(OC)c4)C3)C2)on1`, in that order: -5% and 0.79.
For `Cc1cc(NC(=O)c2ccc3ccccc3c2)n(-c2nc3c(c(=O)[nH]2)CCC3)n1` the same measures were 2% and -0.26.
In the case of `CCCCCc1nc([C@H](C)N2CCN(C)CC2)n(-c2cc(C)ccn2)n1`, the “% Inhibition” value was -3% and the Z score is on record as 0.42.
For `Cc1nn(C)c(Cl)c1CNCc1ccc(N2CCCC2=O)cc1`, the “% Inhibition” value is given as -5% and the Z score was 0.6.
For `CCOc1ccc(C2c3[nH]c4ccccc4c3C[C@H]3C(=O)N(C4CCCCCCC4)CC(=O)N23)cc1OC` (some centres not stated), in that order: 12% and -1.52.
For `NC(=O)c1ccc(NCCOc2cccc(Cl)c2Cl)nn1` the same measures were -9% and 1.2.
For `O=C(CCC1CCCCC1)NC1CCN(c2cn[nH]c(=O)c2)CC1`, in that order: -10% and 1.05.
Turning to `Cc1csc(S(=O)(=O)N2CC[C@H](n3cccn3)C2)c1`, the “% Inhibition” value worked out at 82% and the Z score is 1.47.
For `O=C(Nc1ccccc1C(=O)N1CCCCC1)[C@H]1CCCN(S(=O)(=O)c2cccs2)C1`, in that order: 3% and -0.58.
`O=C(NCC[C@H]1CCOC1)c1ccc(-c2ccc3cc[nH]c(=O)c3c2)cc1`: the “% Inhibition” value was -14% and the Z score was 1.37.
For `COCc1cnc(NC(=O)NC2(c3ncccn3)CCOCC2)s1` the same measures were 52% and -0.94.
For `Cn1cccc1-c1nc2cc(N)ccc2[nH]1`, in that order: -3% and 0.34.
For `O=C(c1cccc(C(F)(F)F)c1)N1CCC(n2cnnc2C2CC2)CC1` the same measures were 2% and -0.34.
`COCc1ncc(C)n1CC1CN(C(=O)CCc2ccccc2)C1`: the “% Inhibition” value was -10% and the Z score was 1.37.
For `O=C(N[C@@H]1CC[C@H]2CCOc3ccccc3C(=O)N3CCN(C4CCC(F)(F)CC4)C[C@H]3C(=O)NC[C@H]1O2)C1CCOCC1`, in that order: 29% and -3.41.
For `CCn1cc(-c2nc(-c3ccccc3C)no2)c(=O)c2cc(F)c(N3CCCCC3)cc21` the same measures were 51% and -3.9.
As for `Cc1cc(S(=O)(=O)N(C)CCC(=O)O)sc1C`, the “% Inhibition” value was -30% and the Z score is on record as 2.75.
For `Cc1cccc(Cc2c(C)nn(-c3nc(C)cc(C)n3)c2O)c1` the same measures were 36% and 2.2.
On to `Nc1nc(-c2ccccc2)c2cc3c(nn12)C[C@H](c1ccc(F)cc1)CC3=O`, for which the “% Inhibition” value worked out at 57% and the Z score was 0.5.
For `CN1CCC(N2CCC[C@H]2c2nc(-c3ccc(F)cn3)no2)CC1`, in that order: 15% and -1.76.
For `Cn1cc(S(=O)(=O)NCc2cc(C3CC3)ncn2)cn1` the same measures were 16% and -2.16.
As for `Cc1ccc(NC(=O)c2cccc(F)c2)c(-c2nc3ccccc3nc2O)c1`, the “% Inhibition” value is given as -15% and the Z score turned out to be 1.64.
For `COc1ccc(Cn2nnc3cc(C(=O)Nc4ccc(C)cc4C)ccc32)cc1`, in that order: -2% and 0.34.
For `O=C(Nc1cccc2cccnc12)c1ccccn1` the same measures were 79% and -8.04.
For `CCc1ccc(-c2cnc3ccccc3n2)cc1NC(=O)[C@@H](NS(=O)(=O)c1ccccc1)C(C)C`, in that order: 4% and -0.61.
In the case of `COc1ccc(C(=O)c2cnc3cc(Cl)ccc3c2-c2ccccc2)cc1`, the “% Inhibition” value is given as -12% and the Z score is reported as 1.39.
For `Cn1c(-c2ccc(Br)cc2)c[n+](CC(=O)c2ccc(Br)cc2)c1N` the same measures were 41% and 0.35.
For `CCC[N+]1(CC#C[C@@](O)(c2ccccc2)C2(C)CCCC2)CCCCC1` the same measures were 51% and -4.55.
For `O=C(O)C[C@@H]1CN(C(=O)c2ccc3c(c2)OCO3)C[C@@H]1c1c[nH]nn1` the same measures were -3% and 0.47.
Take `CCOc1ccc2nc(CN(Cc3cnn(C)c3)C3CC3)ccc2c1`: the “% Inhibition” value is given as -7% and the Z score was 1.15.
For `CCc1c2c(=O)n(-c3nc4ccccc4s3)[nH]c2cc(=O)n1CCCN1CCOCC1` the same measures were 81% and -10.48.
For `CCC1=Nc2ccccc2N=C(NC(=O)CN2CCN(C)CC2)[C@H]1c1ccccc1`, in that order: -6% and 0.93.
For `c1cc(-c2ccc(N3CCNCC3)nn2)ccn1` the same measures were 5% and -1.03.
As to `Cc1ccncc1C(=O)N1CCCN(Cc2ccncc2)[C@H](c2ccccc2)CC(=O)NCC1`, the “% Inhibition” value amounted to -4% and the Z score is reported as 0.48.
For `Cc1ccc(CN2CCC3(CC2)c2nc[nH]c2CCN3C(=O)C2CCC2)cc1C`, in that order: -14% and 1.47.
For `NC(=O)[C@@H]1CCCN1S(=O)(=O)c1ccc2c(c1)CCC(=O)N2`, in that order: -13% and 1.82.
In the case of `CCCN(CCC)C[C@H](O)COc1c(Cl)cccc1Cl`, the “% Inhibition” value is -6% and the Z score is recorded as 0.67.
Regarding `CC(=O)Nc1ccc(-c2cc(-c3ccccc3)nc(-c3ccccc3)n2)cc1`, the “% Inhibition” value is recorded as -14% and the Z score came to 2.76.
For `N#Cc1cccc(-c2ccnc(N[C@H]3CO[C@H]4[C@@H]3OC[C@@H]4NC(=O)c3ccc(C(F)(F)F)cc3)n2)c1`, in that order: -7% and 1.07.
For `O=C(Nc1cc(C(F)(F)F)ccc1N1CCOCC1)c1nn(-c2ccccc2)c(=O)c2ccccc12` the same measures were -15% and 2.63.
With `CN1CC[C@@]2(CCC1=O)CN(c1ccnc3ccc(Cl)cc13)CCN2C`, the “% Inhibition” value is reported as -4% and the Z score turned out to be 0.66.
`COc1ccccc1CNC(=O)c1cc(C)nc2c(-c3ccc(C)cc3)cccc12`: the “% Inhibition” value is reported as 12% and the Z score is reported as -1.38.
For `COCCC(CNC(C)c1nccnc1C)NC(=O)OC(C)(C)C` (configuration not stated) the same measures were -12% and 1.51.
For `Cc1ccc(C(=O)N(Cc2cccc(F)c2)c2ccc(CC(=O)N[C@@H](C)c3ccccc3)cc2)cc1`, in that order: 74% and -8.26.
For `CN1C(=O)CCC12CCN(S(=O)(=O)Cc1ccc(Cl)cc1F)CC2` the same measures were -3% and 0.59.
Regarding `CC(=O)c1cc(Br)ccc1NCC(=O)N(C)CCC#N`, the “% Inhibition” value is -26% and the Z score is 2.93.
For `CC(C)c1nc(C(=O)Nc2[nH]c(=O)ncc2F)cs1` the same measures were 88% and -15.46.
For `Cc1oc(-c2ccc(C(=O)NCCN(C)C)cc2)nc1CN1CCc2ccccc21` the same measures were -14% and 1.84.
Take `CC1CN(C(=O)Cc2csc(-c3cccnc3)n2)CC(C)O1` (configuration not stated): the “% Inhibition” value is reported as -15% and the Z score was 2.
In the case of `Cc1cccc(-n2c(=O)[nH]c3nc(NCCN(C)C)ncc3c2=O)c1C`, the “% Inhibition” value is reported as 50% and the Z score is given as -0.77.
For `C/C=C(\C)C(=O)N1CCC(N2CCC(C(=O)N3CCCC3)CC2)CC1`, the “% Inhibition” value came out at -12% and the Z score is on record as 1.74.
